Measured values as given in the supplement of paper PMC7156485.

tested on: TDF; assay: H1.0 immunofluorescence intensity relative to DMSO (% of DMSO); higher = stronger H1.0 induction, active = 120 or more; conditions: concentration: 10 µM; 24 h
Procedure, shortened: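 HCC1569 and TDF cells were seeded at 800 per well in 384-well plates in RPMI with 10% FBS and treated with compounds at 10 µM for 24 h at 37 °C, in triplicate. After fixation in 3.7% formaldehyde, cells were stained with a rabbit anti-H1.0 antibody, an AlexaFluor 647 secondary and DAPI, and six fields per well were imaged at ×10. H1.0 nuclear intensity or cell number is given as percent of the plate control, using the median of replicates, with HCC1569 values smoothed for positional effects.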
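Note: TDF is a line of transformed human dermal fibroblasts of mesenchymal origin.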

H1.0 immunofluorescence intensity, inactive:
O=C(OC12CC3CC(CC(C3)C1)C2)c1ccc(NCc2cc(O)ccc2O)cc1 [1-adamantyl 4-[(2,5-dihydroxybenzyl)amino]benzoate] 120
N=C(N)N1CCc2ccccc2C1 [Debrisoquin] 96
CCCCCCCCCCCCCCCCn1cc[n+](Cc2ccccc2)c1C.[I-] 103
C=C1C(=CC=C2CCCC3(C)C2CCC3C(C)CCCC(C)(C)O)CC(O)CC1O (stereo not drawn) [Calcitriol] 98.2
COc1cc2c(Nc3ccc(Br)cc3F)ncnc2cc1OCC1CCN(C)CC1 [Vandetanib] 108
CCCCCCCCCCCCCCCCCC(=O)O [Octadecanoic acid] 104
CC=CCC=CCCC(=O)C1OC1C(N)=O (stereo not drawn) [Cerulenin] 97.8
O=c1cc(-c2ccccc2)oc2cc(O)c(O)cc12 [6,7-Dihydroxyflavone] 98.5
CCCCCCCCCCCCCCCCCCCCCCCC(=O)O [Tetracosanoic acid] 98
NS(=O)(=O)c1cc2c(cc1Cl)NCNS2(=O)=O [Hydrochlorothiazide] 90.9
CC12CC3CC(C)(C1)CC(N)(C3)C2.Cl [Memantine hydrochloride] 101
COc1ccc(OC)c2c(=S)c3ccccc3[nH]c12 106
Oc1cc2c(cc1O)C(c1ccccc1)CNCC2 (racemic) 92.2
